Reference: PubChem BioAssay (NCATS)
Records with an inconclusive call do not appear. A call without a number means that no potency is given here. The source made the active and inactive calls. Unless noted, calls follow the shape of the dose curve; as a rule, active = well fitted curve in the direction sought with a large enough effect; inconclusive = small, poorly fitted or top-dose-only effect, or another doubt; inactive = no such curve, though single readings can be large; an effect the other way counts as inactive or inconclusive.

Assays:
[1] = target: Catechol O-methyltransferase (Homo sapiens) (UniProt P21964); assay: Confirmatory Screen for Target Class Profiling of Small Molecule Inhibitors of Methyltransferases (AID 1745852; calls by dose curve; also: potency is read from the fitted curve at half-maximal effect); conditions: MTase-Glo luminescence, SAH detection, recombinant enzyme; measured here: COMT max response; stronger effect = lower value
[2] = target: Guanidinoacetate N-methyltransferase (Homo sapiens) (UniProt Q14353); assay: as above; conditions: activity change, negative = inhibition: at 57.3 µM (top of the series) unless noted
[3] = target: Nicotinamide N-methyltransferase (Homo sapiens) (UniProt P40261); assay: as above; conditions: MTase-Glo luminescence, SAH detection, recombinant enzyme; measured here: NNMT max response; stronger effect = lower value
[4] = target: Phenylethanolamine N-methyltransferase (Homo sapiens) (UniProt P11086); assay: as above; conditions: MTase-Glo luminescence, SAH detection, recombinant enzyme; measured here: PNMT max response; stronger effect = lower value
[5] = target: Phospholipid hydroperoxide glutathione peroxidase GPX4 (Homo sapiens) (UniProt P36969); assay: Primary qHTS Assay for Inhibitors of Recombinant Selenoprotein Glutathione Peroxidase 4 (GPX4) (AID 1845192); also: nearly all actives have a fitted effect of over 65% in size; also: potency is read from the fitted curve at half-maximal effect
Procedure, shortened: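 GR-coupled assay: recombinant GPX4 preincubated 30 min with compound at room temperature; final 200 nM GPX4, 1 mM GSH, 0.5 mM cumene hydroperoxide, 0.5 mM NADPH, 100 nM GR, 0.01% BSA, pH 7.5 Tris. NADPH fluorescence (340/450 nm) read at 0 and 15 min.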

[6] = target: Luciferin 4-monooxygenase (Photinus pyralis) (UniProt P08659); assay: Primary firefly luciferase (FLuc) qHTS assay for identification of artifact compounds. (AID 1845220); also: nearly all actives have a fitted effect of over 60% in size; also: potency is read from the fitted curve at half-maximal effect
Procedure, shortened: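 D-luciferin and ATP (10 uM each, final) in Tris acetate buffer pH 7.6 were incubated with compounds for 15 min at room temperature. The reaction was started with 10 nM Photinus pyralis luciferase and luminescence read after 5 min. Percent inhibition was fitted to a 4-parameter Hill equation.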

[7] = Primary fluorescence-based thiol-reactive (MSTI) qHTS assay for identification of artifact compounds. (AID 1845221); also: nearly all actives have a fitted effect of over 65% in size; also: potency is read from the fitted curve at half-maximal effect
Procedure, shortened: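 Curve-fitted percent inhibition (4-parameter Hill) derived from fluorescence, Ex 525/Em 598 nm, scaled with Acetyl-MSTI and MSTI; 1 h incubation at room temperature.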

[8] = tested on: Nanoluciferase (engineered Oplophorus gracilirostris luciferase); assay: Primary Nanoluciferase (NLuc) qHTS assay for identification of artifact compounds. (AID 1845222)
Procedure, shortened: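 Diluted conditioned medium from NLuc-expressing S16 cells treated with compounds for 15 min at room temperature, then Nano-Glo substrate added; luminescence read after 5 min. Percent inhibition versus no-enzyme and DMSO controls fitted to 4-parameter Hill equation.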

[9] = Primary redox qHTS assay for identification of artifact compounds. (AID 1845223)
Procedure, shortened: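 Amplex Red (25 uM) and HRP (250 mU/mL) in HBSS, with compounds for 15 min, then 250 uM DTT for 30 min, room temperature, dark. Fluorescence 525/598 nm read; normalized to DMSO and 10 uM DA3003; Hill fit.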

[10] = NCATS anti-infectives library activity on HEK293 viability as a counter-qHTS vs the C. elegans viability qHTS (AID 1745854)
Procedure, shortened: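 HEK293 cells, 1500 per well, exposed 24 hr at 37C in 5% CO2 to compounds in a 1:5 titration, up to 41.7 uM final. Viability read as CellTiter-Glo luminescence after 10 min at room temperature.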

[11] = target: Glutathione peroxidase 1 (Homo sapiens) (UniProt P07203); assay: Primary qHTS Assay for Inhibitors of Recombinant Selenoprotein Glutathione Peroxidase 1 (GPX1) (AID 1845191); also: nearly all actives have a fitted effect of over 65% in size
Procedure, shortened: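 GR-coupled assay: compounds preincubated 30 min at room temperature with GPX1, then reaction started with CHP; final 10 nM GPX1, 1 mM GSH, 0.5 mM CHP, 0.5 mM NADPH, 100 nM GR, 0.01% BSA, pH 7.5 Tris buffer. NADPH fluorescence (340/450 nm) read at 0 and 15 min.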

[12] = NCATS anti-infectives library activity on the primary C. elegans qHTS viability assay (AID 1745855; calls by dose curve; also: potency is read from the fitted curve at half-maximal effect)
Procedure, shortened: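 Viability is taken from GFP fluorescence of PE254-GFP-FLuc C. elegans imaged by laser cytometry over 7 days. Ten L1 worms per well grow at 21 °C on TOP10 E. coli capsules with titrated compound; levamisole marks toxicity.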

[13] = HepG2 viability counterscreen (readout 2: ATP content) against the NCATS DSHEA and TCM libraries (AID 1794840)
Procedure, shortened: (§1)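 HepG2 cells, 1,000/well, attached ~4 h, then exposed ~24 h at 37C to substances. Protease activity read by fluorescence of 25 uM GF-AFC (Ex/Em 380/510 nm) after 30 min; ATP then by CellTiter-Glo luminescence.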

[14] = HepG2 viability counterscreen (readout 1: protease activity) against the NCATS DSHEA and TCM libraries (AID 1794841);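 also: cells exposed to compounds for about 24 h before the protease read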
Procedure, shortened: as §1

[15] = target: Cytochrome P450 3A4 (Homo sapiens) (UniProt P08684); assay: qHTS for inhibitors of CYP3A4 against the NCATS DSHEA and TCM libraries (AID 1919971);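 also: inhibition lowers luminescence from luciferin made by CYP3A4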
Procedure, shortened: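 Luminescent P450-Glo readout. Enzyme plus pro-luciferin substrate in manufacturer buffer (typically 100 mM KPO4); 15 min RT preincubation; 1x NADPH regenerating system, 30-45 min RT in the dark; detection reagent 30 min.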

[16] = target: Cytochrome P450 2D6 (Homo sapiens) (UniProt P10635); assay: qHTS for inhibitors of CYP2D6 against the NCATS DSHEA and TCM libraries (AID 1919972)
Procedure, shortened: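 Steps: enzyme plus luciferin substrate dispensed; test substances pinned; 15 min RT; 1x NADPH regenerating solution added, 30–45 min RT protected from light; detection reagent, 30 min RT; luminescence measured. Minus-enzyme wells as background.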

Nicotinamide N-methyltransferase (Homo sapiens), sequence (P40261 whole entry, looked up): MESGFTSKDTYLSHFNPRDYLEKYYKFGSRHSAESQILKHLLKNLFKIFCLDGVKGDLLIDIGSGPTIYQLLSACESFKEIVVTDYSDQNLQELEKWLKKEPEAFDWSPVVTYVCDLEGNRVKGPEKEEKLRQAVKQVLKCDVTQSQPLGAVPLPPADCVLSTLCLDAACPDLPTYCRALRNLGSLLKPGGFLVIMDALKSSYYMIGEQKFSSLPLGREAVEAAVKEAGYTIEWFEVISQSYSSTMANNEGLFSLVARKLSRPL
Catechol O-methyltransferase (Homo sapiens), sequence (P21964 whole entry, looked up): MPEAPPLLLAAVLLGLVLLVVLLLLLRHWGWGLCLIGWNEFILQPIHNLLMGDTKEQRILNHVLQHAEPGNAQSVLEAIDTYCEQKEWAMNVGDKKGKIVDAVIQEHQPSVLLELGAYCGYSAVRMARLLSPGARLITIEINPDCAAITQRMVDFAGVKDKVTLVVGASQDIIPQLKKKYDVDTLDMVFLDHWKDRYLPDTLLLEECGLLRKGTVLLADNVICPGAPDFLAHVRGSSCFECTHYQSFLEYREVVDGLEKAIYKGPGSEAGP
Phospholipid hydroperoxide glutathione peroxidase GPX4 (Homo sapiens), sequence (P36969 whole entry, looked up): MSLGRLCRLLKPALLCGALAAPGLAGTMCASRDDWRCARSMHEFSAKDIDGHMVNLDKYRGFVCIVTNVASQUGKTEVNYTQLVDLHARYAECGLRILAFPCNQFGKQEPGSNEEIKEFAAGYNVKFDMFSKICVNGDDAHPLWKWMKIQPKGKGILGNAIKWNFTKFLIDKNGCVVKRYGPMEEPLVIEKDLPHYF
Glutathione peroxidase 1 (Homo sapiens), sequence (P07203 whole entry, looked up): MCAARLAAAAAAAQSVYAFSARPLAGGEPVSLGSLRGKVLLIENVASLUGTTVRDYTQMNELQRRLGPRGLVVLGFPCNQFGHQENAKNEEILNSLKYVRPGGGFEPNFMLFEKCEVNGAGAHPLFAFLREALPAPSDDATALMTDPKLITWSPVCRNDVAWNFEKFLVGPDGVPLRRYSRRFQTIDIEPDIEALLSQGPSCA
Phenylethanolamine N-methyltransferase (Homo sapiens), sequence (P11086 whole entry, looked up): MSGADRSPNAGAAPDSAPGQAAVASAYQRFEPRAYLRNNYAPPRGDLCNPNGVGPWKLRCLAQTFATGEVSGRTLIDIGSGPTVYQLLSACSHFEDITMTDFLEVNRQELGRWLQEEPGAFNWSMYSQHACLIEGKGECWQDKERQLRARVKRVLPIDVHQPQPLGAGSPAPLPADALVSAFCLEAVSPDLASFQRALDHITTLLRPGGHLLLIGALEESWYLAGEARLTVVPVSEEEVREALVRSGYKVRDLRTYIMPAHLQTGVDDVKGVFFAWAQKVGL
Cytochrome P450 3A4 (Homo sapiens), sequence (P08684 whole entry, looked up): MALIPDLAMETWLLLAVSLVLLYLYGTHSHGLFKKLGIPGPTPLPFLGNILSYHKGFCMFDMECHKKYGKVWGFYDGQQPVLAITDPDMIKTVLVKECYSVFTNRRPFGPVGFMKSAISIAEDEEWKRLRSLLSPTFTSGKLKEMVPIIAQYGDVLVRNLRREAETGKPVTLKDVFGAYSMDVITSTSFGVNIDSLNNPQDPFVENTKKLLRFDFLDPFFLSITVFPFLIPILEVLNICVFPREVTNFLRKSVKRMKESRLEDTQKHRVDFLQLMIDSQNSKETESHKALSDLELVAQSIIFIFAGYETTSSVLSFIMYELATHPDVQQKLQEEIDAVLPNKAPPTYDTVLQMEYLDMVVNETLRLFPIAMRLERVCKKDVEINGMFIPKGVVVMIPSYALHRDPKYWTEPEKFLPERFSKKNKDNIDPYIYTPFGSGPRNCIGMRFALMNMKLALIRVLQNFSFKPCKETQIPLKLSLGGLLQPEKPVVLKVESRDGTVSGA
Cytochrome P450 2D6 (Homo sapiens), sequence (P10635 whole entry, looked up): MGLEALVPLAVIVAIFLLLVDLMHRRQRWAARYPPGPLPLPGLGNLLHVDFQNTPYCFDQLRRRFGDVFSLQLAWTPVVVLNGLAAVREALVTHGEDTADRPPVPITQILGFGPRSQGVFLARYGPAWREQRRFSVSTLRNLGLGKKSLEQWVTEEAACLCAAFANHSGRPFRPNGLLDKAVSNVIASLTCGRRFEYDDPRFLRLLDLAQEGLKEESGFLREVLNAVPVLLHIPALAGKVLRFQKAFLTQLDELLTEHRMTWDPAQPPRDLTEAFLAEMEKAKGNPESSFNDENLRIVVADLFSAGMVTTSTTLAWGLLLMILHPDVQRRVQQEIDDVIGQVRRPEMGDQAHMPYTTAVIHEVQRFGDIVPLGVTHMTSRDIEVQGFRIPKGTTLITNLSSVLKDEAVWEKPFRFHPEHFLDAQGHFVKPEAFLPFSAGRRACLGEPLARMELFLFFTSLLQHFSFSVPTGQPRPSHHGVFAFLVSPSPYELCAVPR

Compound: COc1cc2c(cc1-c1c(C)noc1C)ncc1[nH]c(=O)n(C(C)c3ccccn3)c12 (stereo not given)
- activity [1]: -17.8%
- activity change, negative = inhibition [2]: 3.12%
- activity [3]: -29.4%
- activity [4]: 0.401%
- Potency [5]: inactive
- Potency [6]: inactive
- Potency [7]: inactive
- Potency [8]: inactive
- Potency [9]: inactive

Compound: Cn1cc(-c2ccc(S(=O)(=O)n3ccc(/C=C/C(=O)Nc4ccccc4N)c3)cc2)cn1
- outcome [10]: inactive
- Potency [11]: inactive
- Potency [5]: inactive
- Potency [6]: inactive
- Potency [7]: inactive
- Potency [8]: inactive
- Potency [9]: inactive

Compound: N#C/C(=C1\Nc2ccccc2S1)c1ccnc(NCCc2cccnc2)n1
- activity [1]: -23.6%
- Potency [2]: 15.2 µM (active)
- activity [3]: -43.4%
- activity [4]: -21.8%
- Potency [5]: inactive
- Potency [6]: inactive
- Potency [7]: 1.34 µM (active)
- Potency [9]: inactive

Compound: O=C(NO)c1ccc(CC(=O)N(CCO)c2ccccc2)cc1
- outcome [10]: inactive
- Potency [11]: inactive
- Potency [5]: inactive
- Potency [6]: inactive
- Potency [8]: inactive
- Potency [9]: inactive

Compound: C[C@H]1CO[C@@H]2Cn3cc(C(=O)NCc4ccc(F)cc4F)c(=O)c(O)c3C(=O)N12
- outcome [10]: inactive
- Potency [11]: inactive
- Potency [5]: inactive
- Potency [6]: inactive
- Potency [8]: inactive
- Potency [9]: inactive

Compound: O=C(NC[C@H]1CN(c2ccc(N3CCOCC3=O)cc2)C(=O)O1)c1ccc(Cl)s1
- outcome [10]: inactive
- Potency [11]: inactive
- Potency [5]: inactive
- Potency [6]: inactive
- Potency [7]: inactive
- Potency [8]: inactive
- Potency [9]: inactive

Compound: CO[C@H]1C[C@@H]2CC[C@@H](C)[C@@](O)(O2)C(=O)C(=O)N2CCCC[C@H]2C(=O)O[C@H]([C@@H](C)C[C@@H]2CC[C@@H](O)[C@H](OC)C2)CC(=O)[C@H](C)/C=C(\C)[C@@H](O)[C@@H](OC)C(=O)[C@H](C)C[C@H](C)/C=C/C=C/C=C/1C
- outcome [10]: inactive
- Potency [11]: inactive
- Potency [5]: inactive
- Potency [8]: inactive
- Potency [9]: inactive

Compound: CC(C)(C)c1ccc(C(=O)Nc2cc(Cl)c(Br)cc2C(=O)O)cc1
- activity [1]: -14%
- activity change, negative = inhibition [2]: -8.07%
- activity [3]: -40.5%
- activity [4]: -22%
- Potency [5]: inactive
- Potency [6]: 6.75 µM (active)
- Potency [7]: inactive
- Potency [8]: inactive
- Potency [9]: inactive

Compound: Cc1ccc(C)c(-c2cc(C(F)(F)F)nn2-c2ccc(S(N)(=O)=O)cc2)c1
- activity [1]: -7.64%
- activity change, negative = inhibition [2]: -5.49%
- activity [3]: -48.6%
- activity [4]: -4.27%
- Potency [5]: inactive
- Potency [6]: inactive
- Potency [7]: inactive
- Potency [8]: inactive
- Potency [9]: inactive

Compound: NS(=O)(=O)c1ccc(NC(=O)Nc2ccc(F)cc2)cc1
- outcome [10]: inactive
- Potency [12]: 12.9 µM (active)
- Potency [11]: inactive
- Potency [5]: inactive
- Potency [6]: inactive
- Potency [7]: inactive
- Potency [8]: inactive
- Potency [9]: inactive

Compound: CC(C)C[C@H](CO)Nc1nc(S[C@@H](C)c2ccccc2)nc2nc(N)sc12
- activity [1]: -3.51%
- activity change, negative = inhibition [2]: 1.87%
- activity [3]: -40.8%
- activity [4]: -2.5%
- Potency [5]: inactive
- Potency [6]: inactive
- Potency [7]: inactive
- Potency [8]: inactive
- Potency [9]: inactive

Compound: Cc1cc2ncc(C(=O)NCC(C)(C)NCC(=O)N3CCC[C@H]3C#N)cn2n1
- outcome [10]: inactive
- Potency [11]: inactive
- Potency [5]: inactive
- Potency [6]: inactive
- Potency [7]: inactive
- Potency [8]: inactive
- Potency [9]: inactive

Compound: c1cc(NC2CCNCC2)nc(-c2cnc3ccccn23)c1
- activity [1]: -7.29%
- activity change, negative = inhibition [2]: -7.64%
- activity [3]: -8.81%
- activity [4]: -8.43%
- Potency [5]: 16.1 µM (active)
- Potency [6]: inactive
- Potency [8]: inactive
- Potency [9]: inactive

Compound: COc1cc2c(NC3CCN(C(C)C)CC3)nc(N3CCC(F)(F)CC3)nc2cc1OCCCN1CCCC1
- activity [1]: -11.2%
- activity change, negative = inhibition [2]: -0.0366%
- activity [3]: -8.4%
- activity [4]: -0.61%
- Potency [5]: 25.5 µM (active)
- Potency [6]: inactive
- Potency [8]: inactive

Compound: Cc1cc(N2CCOCC2)ccc1Nc1nc(NC2CCCCC2)c2[nH]cnc2n1
- activity [1]: -13.2%
- activity change, negative = inhibition [2]: -8.72%
- activity [3]: -20.9%
- activity [4]: -9.51%
- Potency [6]: inactive
- Potency [7]: 1.68 µM (active)
- Potency [8]: inactive
- Potency [9]: inactive

Compound: CC(C)CCNC(=O)[C@H](CC(C)C)NC(=O)[C@H]1O[C@@H]1C(=O)O
- outcome [10]: inactive
- Potency [11]: inactive
- Potency [5]: inactive
- Potency [6]: inactive
- Potency [7]: inactive
- Potency [8]: inactive
- Potency [9]: inactive

Compound: CCCCCCCCCC(=O)O
- outcome [13]: inactive
- outcome [14]: inactive
- Potency [11]: inactive
- Potency [5]: inactive
- outcome [15]: inactive
- outcome [16]: inactive

Compound: COc1ccc(CNCC(O)COc2ccc3[nH]c(=O)ccc3c2)cc1OC (stereo not given)
- Potency [11]: inactive
- Potency [5]: inactive

Compound: COc1ccc(CCNCC(O)COc2cccc(C)c2)cc1OC (stereo not given)
- Potency [11]: inactive
- Potency [5]: inactive
